Reference: PubChem BioAssay (NCATS)
Results filed as inconclusive are left out. The source made the active and inactive calls. Unless noted, the call rests on the fitted dose curve; in most records, active means well fitted curve in either direction with a large enough effect (not every such curve was filed as active); inconclusive means small, poorly fitted or top-dose-only effect, or another doubt; inactive means flat fitted curve, though single readings scatter.

What was measured:
[1] = target: Lysosomal acid glucosylceramidase (Homo sapiens) (UniProt P04062); experiment: Glucocerebrosidase-p2 (AID 348; in the data active means potency below about 10 µM; further: potency means the concentration at half of the fitted maximal effect); settings: purified GBA, blue fluorogenic substrate, 40 min
Method in brief: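 Compounds titrated from 0.6 nM upwards against 0.2 nM enzyme in pH 5.9 citric acid/KH2PO4, taurocholate, tween-20; blue fluorogenic substrate 80 uM, 40 min room temperature, stopped and read Ex 365/Em 440 for AC50.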

[2] = AP1 Signaling Pathway (AID 357); settings: ME-180 AP-1-bla reporter, EGF-induced, beta-lactamase ratio, 5 h; at 7.69 µM (top of the series) unless noted;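 further: ME-180 reporter cells stimulated with EGF at its EC50 level; on the % scale 0 is the no-effect control and ±100 the full control effect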
Method in brief: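 Read-out was the 460nm/530nm emission ratio (excitation 405nm) after CCF4 loading for 2.5 hours at room temperature. Cells carried an AP-1-driven beta-lactamase reporter, were stimulated with EC50 EGF plus compound for 5 hours, and AC50 values came from titrations.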

[3] = NFAT Signaling Pathway (AID 444); settings: Jurkat NFAT-bla M1, carbachol, beta-lactamase ratio, 5 h; at 7.69 µM (top of the series) unless noted;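 further: carbachol stimulus at about its EC50 of 1 µM final; on the % scale 0 is the no-effect control and ±100 the full control effect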
Method in brief: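 Jurkat cells with NFAT-driven β-lactamase reporter and co-expressed M1 receptor, stimulated with carbachol (final 1 uM, ~EC50), compound titration, 5 h at 37 °C. CCF4 loaded 1 h at RT; 460/530 nm ratio gave %activity and AC50.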

[4] = Stat Signaling Pathway (AID 446); settings: ME-180 SIE beta-lactamase reporter, IL-6 stimulated, 5 h; at 7.69 µM (top of the series) unless noted;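 further: ME-180 cervical cancer cells given 40 pM IL-6 alongside compound; SIE-controlled beta-lactamase reporter measured as 460/530 nm FRET emission ratio; on the % scale 0 is the no-effect control and ±100 the full control effect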
Method in brief: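 ME-180 cells carrying a SIE-driven beta-lactamase reporter are stimulated with 40 pM IL-6 for 5 h at 37C in the presence of compound. The 460/530 nm FRET substrate ratio is read after 2.5 h at RT. Data are normalised to 300 pM IL-6 and to 125 nM JAK inhibitor controls.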

[5] = target: Glucocorticoid receptor (Homo sapiens) (UniProt P04150); experiment: GR-EFC Redistribution (AID 451; calls by dose curve; further: potency means the concentration at half of the fitted maximal effect); settings: CHO-K1 GR-EFC translocation, beta-gal luminescence, 2 h
Method in brief: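 CHO-K1 cells expressing nuclear EA and GR-ED fragments of b-gal; compounds titrated up to 46 uM final, 2 h at 37 C. GR nuclear translocation read as complemented b-gal luminescence after 1 h RT detection.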

[6] = target: Mitogen-activated protein kinase 10 (Mus musculus) (UniProt Q61831); experiment: JNK3 AlphaScreen Assay (AID 530); settings: JNK3 lysate, c-Jun phosphorylation; series mostly up to 57.1 µM;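 further: kinase came from lysate of stimulated human HepG2 cells; signal reports phosphorylation of biotinylated GST-cJun 1-79 at Ser73 with 10 µM ATP; on the % scale 0 is the no-effect control and ±100 the full control effect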
Method in brief: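 qHTS format: compounds tested as titrations against IL-1beta/TNF-alpha-activated HepG2 lysate JNK3 with biotin-GST-cJun substrate and 10 uM ATP at room temperature. Loss of anti-phospho-cJun AlphaScreen signal indicates inhibition.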

[7] = target: 3',5'-cyclic-AMP phosphodiesterase 4B (Homo sapiens) (UniProt Q07343); experiment: qHTS Assay for Inhibitors of PDE-IV (AID 607; active means well fitted activation curve with a large enough effect in the main read-out, with a control signal flat, not every such curve was filed as active; further: % of control where 0% means no effect); settings: HEK293 ACTOne CNG channel cells, membrane potential fluorescence; series mostly up to 22.9 µM
Method in brief: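 HEK293 ACTOne cells with CNG channel (1000/well), endogenous PDE4; membrane potential dye, compounds up to 22.9 uM final. Fluorescence Ex 535/Em 590; RO 20-1724 (100 uM final) as reference.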

[8] = target: Cytochrome P450 3A4 (Homo sapiens) (UniProt P08684); experiment: qHTS Assay for Activators of Cytochrome P450 3A4 (AID 885; active means well fitted curve in the direction sought with a large enough effect; an effect the other way counts as inactive or inconclusive; further: nearly all actives have a fitted effect of over 65% in size); settings: recombinant CYP3A4, Luciferin-PPXE luminescence, 60 min; series mostly up to 57.1 µM
Method in brief: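 Human CYP3A4 (20 nM) with Luciferin-PPXE at 25 uM (its KM) in 200 mM KPO4; 10 min compound preincubation, then NADPH regeneration and 60 min reaction at RT. Luciferin read by luminescence; normalized to 57 uM ketoconazole full inhibition.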

[9] = qHTS Assay for Lipid Storage Modulators (AID 1519; calls by dose curve); settings: Drosophila S3 cells, BODIPY lipid droplet/cell ratio, laser cytometry, cells loaded with oleic acid; for activity change, negative = inhibition: at 57.5 µM (top of the series)
Method in brief: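 Cells seeded at 5,000 per well were treated with compounds over a concentration series and loaded with oleic acid (400 uM, as added). Lipid droplet fluorescence (488 nm excitation, 500-530 nm channel) was read by laser-scanning cytometry and normalized to 20 uM Triacsin C.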

[10] = Primary qHTS for small molecule stabilizers of the endoplasmic reticulum resident proteome: Secreted ER Calcium Modulated Protein (SERCaMP) assay (AID 1508630; active means well fitted curve in the direction sought with a large enough effect; an effect the other way counts as inactive or inconclusive; further: on the % scale 0 is the no-effect control and ±100 the full control effect); settings: SH-SY5Y GLuc-SERCaMP (Gaussia luciferase released on ER calcium loss) secretion, thapsigargin, luminescence; series mostly up to 38.4 µM
Method in brief: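 GLuc-SERCaMP-expressing SH-SY5Y cells, pretreated 16 h with compound, are challenged with thapsigargin to empty ER calcium stores; after 4 h, coelenterazine is added directly to the medium and luminescence is imaged.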

[11] = measured here: cell count channel max response
[12] = measured here: lipid channel max response

Cytochrome P450 3A4 (Homo sapiens), sequence (P08684 whole entry, looked up): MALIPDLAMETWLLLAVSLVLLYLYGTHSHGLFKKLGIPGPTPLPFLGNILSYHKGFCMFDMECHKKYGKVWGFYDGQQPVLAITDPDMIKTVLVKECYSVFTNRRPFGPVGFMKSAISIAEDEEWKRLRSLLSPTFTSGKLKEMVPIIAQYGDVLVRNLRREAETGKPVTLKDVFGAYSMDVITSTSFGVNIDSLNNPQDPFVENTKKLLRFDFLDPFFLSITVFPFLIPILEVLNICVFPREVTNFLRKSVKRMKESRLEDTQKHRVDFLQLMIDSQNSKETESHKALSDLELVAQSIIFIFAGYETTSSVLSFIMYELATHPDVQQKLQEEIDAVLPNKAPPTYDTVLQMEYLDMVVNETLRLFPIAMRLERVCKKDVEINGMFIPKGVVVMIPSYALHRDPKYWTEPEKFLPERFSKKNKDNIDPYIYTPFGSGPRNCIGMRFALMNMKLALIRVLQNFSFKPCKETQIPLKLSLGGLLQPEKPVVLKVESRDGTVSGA
Glucocorticoid receptor (Homo sapiens), sequence (P04150 whole entry, looked up, the tested form may be a part): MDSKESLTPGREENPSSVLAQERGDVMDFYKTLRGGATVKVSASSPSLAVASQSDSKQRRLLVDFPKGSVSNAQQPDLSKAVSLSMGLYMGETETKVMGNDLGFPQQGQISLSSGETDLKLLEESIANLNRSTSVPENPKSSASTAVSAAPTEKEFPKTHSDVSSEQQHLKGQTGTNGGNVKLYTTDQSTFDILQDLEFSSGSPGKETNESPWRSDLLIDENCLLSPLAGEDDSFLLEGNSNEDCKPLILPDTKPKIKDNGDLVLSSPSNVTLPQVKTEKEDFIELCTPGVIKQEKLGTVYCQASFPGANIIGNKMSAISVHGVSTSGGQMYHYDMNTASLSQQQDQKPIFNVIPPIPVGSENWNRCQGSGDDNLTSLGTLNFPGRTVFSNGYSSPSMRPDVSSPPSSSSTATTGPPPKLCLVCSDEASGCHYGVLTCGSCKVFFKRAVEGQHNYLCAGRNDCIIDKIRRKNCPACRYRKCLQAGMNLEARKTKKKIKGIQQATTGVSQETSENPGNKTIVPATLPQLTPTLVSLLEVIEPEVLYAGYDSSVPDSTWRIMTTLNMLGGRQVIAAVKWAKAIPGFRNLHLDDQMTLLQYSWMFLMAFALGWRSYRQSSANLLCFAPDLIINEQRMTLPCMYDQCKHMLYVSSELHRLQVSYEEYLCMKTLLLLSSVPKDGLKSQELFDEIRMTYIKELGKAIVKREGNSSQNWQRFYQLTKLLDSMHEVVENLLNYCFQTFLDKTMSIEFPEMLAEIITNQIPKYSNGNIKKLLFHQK
3',5'-cyclic-AMP phosphodiesterase 4B (Homo sapiens), sequence (Q07343 whole entry, looked up): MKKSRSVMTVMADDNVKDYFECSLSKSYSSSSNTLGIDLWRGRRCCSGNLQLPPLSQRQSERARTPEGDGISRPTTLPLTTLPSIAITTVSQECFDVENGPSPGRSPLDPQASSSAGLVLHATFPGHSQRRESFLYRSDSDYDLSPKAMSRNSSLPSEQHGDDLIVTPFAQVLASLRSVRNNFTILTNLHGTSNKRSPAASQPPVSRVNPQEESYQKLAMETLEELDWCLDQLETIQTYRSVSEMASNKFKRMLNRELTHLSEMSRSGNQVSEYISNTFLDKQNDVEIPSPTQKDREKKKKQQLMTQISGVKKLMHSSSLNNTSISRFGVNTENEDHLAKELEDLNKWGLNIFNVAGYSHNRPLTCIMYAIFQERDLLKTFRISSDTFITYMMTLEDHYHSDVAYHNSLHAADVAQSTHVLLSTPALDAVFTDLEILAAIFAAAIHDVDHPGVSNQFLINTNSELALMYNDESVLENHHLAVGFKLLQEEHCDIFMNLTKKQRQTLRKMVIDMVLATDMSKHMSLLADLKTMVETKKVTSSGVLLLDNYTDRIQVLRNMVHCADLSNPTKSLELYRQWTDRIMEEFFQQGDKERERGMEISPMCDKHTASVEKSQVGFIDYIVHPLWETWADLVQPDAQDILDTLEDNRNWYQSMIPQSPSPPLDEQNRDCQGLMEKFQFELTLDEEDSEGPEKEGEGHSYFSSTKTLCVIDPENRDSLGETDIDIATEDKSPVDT
Lysosomal acid glucosylceramidase (Homo sapiens), sequence (P04062 whole entry, looked up): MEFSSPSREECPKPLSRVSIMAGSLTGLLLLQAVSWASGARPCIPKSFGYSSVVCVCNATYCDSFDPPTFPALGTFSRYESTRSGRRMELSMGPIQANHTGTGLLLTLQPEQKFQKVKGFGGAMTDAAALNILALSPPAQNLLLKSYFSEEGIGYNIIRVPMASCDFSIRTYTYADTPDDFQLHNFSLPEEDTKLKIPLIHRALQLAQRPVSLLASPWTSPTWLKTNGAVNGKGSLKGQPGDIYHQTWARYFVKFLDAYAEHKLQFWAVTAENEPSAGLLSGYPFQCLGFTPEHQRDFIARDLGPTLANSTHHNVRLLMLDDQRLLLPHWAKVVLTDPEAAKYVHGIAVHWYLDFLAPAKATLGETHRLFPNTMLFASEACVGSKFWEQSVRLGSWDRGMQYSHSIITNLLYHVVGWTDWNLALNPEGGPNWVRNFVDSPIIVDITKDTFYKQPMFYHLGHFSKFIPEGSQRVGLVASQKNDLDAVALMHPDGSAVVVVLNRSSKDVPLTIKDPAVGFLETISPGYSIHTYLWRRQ

SMILES | Potency [1] | activity change, negative = inhibition [2] | activity change, negative = inhibition [3] | activity, negative = inhibition [4] | Potency [5] | Potency [6] | Potency [7] | Potency [8] | activity change, negative = inhibition [9] | max response [9, 11] | max response [9, 12] | outcome [10]
COc1ccc(NC(=O)N2CC[C@@]3(CCCN(S(C)(=O)=O)C3)C2)cc1 | > 11.4 µM (inactive) | -12.7% (inactive) | 4.27% (inactive) | -1.03% (inactive) | > 46 µM (inactive) | inactive | inactive | inactive | 4.71% (inactive) | 8.24% | 15.1% | inactive
CC(C)NC(=O)N1CC2(CCN(C(=O)c3cccn3C)CC2)C1 | > 11.4 µM (inactive) | -10.8% (inactive) | -17.2% (inactive) | 4.27% (inactive) | > 46 µM (inactive) | inactive | inactive |  | 2.27% (inactive) | 10.2% | 15.6% | inactive
CC(C)CN1CC[C@@]2(CCCN(C(=O)c3ccco3)C2)C1 | > 11.4 µM (inactive) | -7.86% (inactive) | 7.22% (inactive) | -2.85% (inactive) | > 46 µM (inactive) | inactive | inactive | inactive | 3.8% (inactive) | 3.5% | 8.53% | inactive
CC(=O)N1CCC2(CC1)CN(c1cccc(-c3ccccc3)c1)C2 | > 11.4 µM (inactive) | -4.65% (inactive) | 16.1% (inactive) | 1.02% (inactive) | > 46 µM (inactive) | inactive | inactive |  | 6.04% (inactive) | 6.96% | 17.4% | inactive
CC(C)NC(=O)N1CCC2(CC1)CCN(S(=O)(=O)c1ccccc1)CC2 | > 11.4 µM (inactive) | -11.1% (inactive) | 6.99% (inactive) | -1.93% (inactive) | > 46 µM (inactive) | inactive | inactive |  | 3.73% (inactive) | -0.645% | 4.57% | inactive
COCC(=O)N1CCC2(CCCN(c3ccc(-c4ccccc4)cc3)C2)CC1 | > 11.4 µM (inactive) | -7.31% (inactive) | 3.92% (inactive) | -7.13% (inactive) | > 46 µM (inactive) | inactive | inactive |  | -5.34% (inactive) | 18.5% | 14.9% | inactive
CC(=O)N1CCC2(CCCN(Cc3cc(C(F)(F)F)cc(C(F)(F)F)c3)C2)CC1 | > 11.4 µM (inactive) | 7.77% (inactive) | 23.8% (inactive) | -2.82% (inactive) | > 46 µM (inactive) | inactive | inactive | inactive | 4.05% (inactive) | 1.79% | 9.32% | inactive
O=C(Nc1cccc(F)c1)N1CC[C@@]2(CCCN(C(=O)c3ccncc3)C2)C1 | > 11.4 µM (inactive) | -4.21% (inactive) | 9.18% (inactive) | -6.29% (inactive) | > 46 µM (inactive) | inactive | inactive |  | 5.32% (inactive) | 15.8% | 23.2% | inactive
O=C(Nc1ccccc1)N1CC[C@@]2(CCCN(C(=O)c3cccc(F)c3)C2)C1 | > 11.4 µM (inactive) | -10.5% (inactive) | -6.63% (inactive) | 4.89% (inactive) | > 46 µM (inactive) | inactive | inactive | inactive | 5.88% (inactive) | 19.2% | 27.2% | inactive
COc1ccc(NC(=O)N2CC[C@@]3(CCCN(C(=O)c4ccco4)C3)C2)cc1 | > 11.4 µM (inactive) | -13.2% (inactive) | -7.9% (inactive) | 13.8% (inactive) | > 46 µM (inactive) | inactive | inactive |  | 2.86% (inactive) | 9.78% | 12.5% | inactive
CC(=O)N1CCC2(CC1)CN(Cc1cc(C(F)(F)F)cc(C(F)(F)F)c1)C2 | > 11.4 µM (inactive) | 2.68% (inactive) | 13.2% (inactive) | 11% (inactive) | > 46 µM (inactive) | inactive | inactive |  | 4.71% (inactive) | 20.4% | 27.2% | inactive
COCC(=O)N1CCC2(CC1)CN(c1ccc(-c3ccccc3)cc1)C2 | > 11.4 µM (inactive) | 2.14% (inactive) | 14.1% (inactive) | -17.6% (inactive) | > 46 µM (inactive) | inactive | inactive |  | 2.72% (inactive) | -7.54% | -3.13% | inactive
COCC(=O)N1CCC2(CCCN(c3ccccc3)C2)CC1 | > 11.4 µM (inactive) | 4.54% (inactive) | -7.94% (inactive) | -0.962% (inactive) | > 46 µM (inactive) | inactive | inactive | inactive | 0.354% (inactive) | 4.96% | 6.05% | inactive
O=C(Nc1ccccc1)N1CC[C@@]2(CCCN(C(=O)c3csnn3)C2)C1 | > 11.4 µM (inactive) | -13.6% (inactive) | 9.61% (inactive) | 0.432% (inactive) | > 46 µM (inactive) | inactive | inactive |  | 6.56% (inactive) | -5.15% | 6.65% | inactive
